Inconclusive results are not listed. Activity calls are given as the source filed them. Rule for the calls: active = hit-call score of the fitted dose curve at least 0.9, where 1 is the maximum; inconclusive = response in the unintended direction; inactive = score below 0.9.
Columns and labels:
[1] = molecular target: human MAP Kinase-Activated Protein Kinase 2 (MAPKAPK2), MAPKAPK2 (gene 9261) (UniProt P49137); assay: NVS_ENZ_hMAPKAPK2: NovaScreen (NVS) Enzymatic Assay for human MAP Kinase-Activated Protein Kinase 2 (MAPKAPK2) (AID 2283178)
Summary of the method: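 Chemicals screened in duplicate at 25 uM, then to 50 uM top concentration in concentration-response, against recombinant human MAPKAPK2; substrate conversion read 1 hr post-dosing by fluorescence after electrophoretic mobility-shift separation, loss-of-signal relative to DMSO.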

[2] = molecular target: human Matrix Metalloproteinase-9 (MMP9), MMP9 (gene 4318) (UniProt P14780); assay: NVS_ENZ_hMMP9: NovaScreen (NVS) Enzymatic Assay for human Matrix Metalloproteinase-9 (MMP9) (AID 2283190);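 note: cell-free recombinant MMP9 protease activity read by fluorescent substrate signal; active means inhibition seen as loss of fluorescence signal versus DMSO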
Summary of the method: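 Screening concentration 25 uM, duplicate wells, then dose series for confirmation. Cell-free enzymatic reaction measured by fluorescence intensity 1 h post-dosing; decreased signal versus DMSO taken as activity.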

[3] = molecular target: Mitogen-activated protein kinase 3 (Homo sapiens) (UniProt P27361); assay: NVS_ENZ_hMAPK3: NovaScreen (NVS) Enzymatic Assay for human Mitogen-Activated Protein Kinase 3 (MAPK 3) (AID 2283177)
Summary of the method: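 Chemicals were first tested in duplicate at 25 uM, with hits re-run as concentration series (max 50 uM). Recombinant enzyme activity, measured 1 h post-dose in a cell-free format, was read by fluorescence/mobility shift relative to DMSO.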

[4] = molecular target: Collagenase 3 (Homo sapiens) (UniProt P45452); assay: NVS_ENZ_hMMP13: NovaScreen (NVS) Enzymatic Assay for human Matrix Metalloproteinase-13 (MMP13) (AID 2283182)
Description: NVS_ENZ_hMMP13 is a biochemical, single-readout assay that uses extracted gene-proteins in a cell-free assay. Measurements were taken 1 hour after chemical dosing in a 96-well plate.NVS_ENZ_hMMP13 is one of one assay component(s) measured or calculated from the NVS_ENZ_hMMP13 assay. It is designed to make measurements of enzyme activity, a form of enzyme reporter, as detected with fluorescence intensity signals by Fluorescence technology.Data from the assay component NVS_ENZ_hMMP13 was analyzed into 1 assay endpoint. This assay endpoint, NVS_ENZ_hMMP13, was analyzed in the positive analysis fitting direction relative to DMSO as the negative control and baseline of activity. Using a type of enzyme reporter, loss-of-signal activity can be used to understand changes in the enzymatic activity as they relate to the gene MMP13. Furthermore, this assay endpoint can be referred to as a primary readout, because this assay has produced multiple assay endpoints where this one serves a enzymatic activity function. To generalize the intended target to other relatable targets, this assay endpoint is annotated to the protease intended target family, where the subfamily is matrix metalloproteinase.
Binding assays used specific radioligands (tritiated, iodinated) with non-radioactive competitive displacement ligands in agonist or antagonist protocols (as indicated) and various reference compounds and inhibitors to titrate specific binding to receptors and transporters. Most enzyme assays (CYPs, kinases, phosphatases, proteases, HDACs) used recombinant protein and specific substrates (fluorescence mostly, some colorimetric and radioactive) and inhibitors, followed by a biochemical separation of substrate and product. All assays for the biochemical HTS were initially run in duplicate at a single concentration (10 uM for CYP450 assays and 25 uM for all others). Assay-chemical combinations meeting a pre-defined threshold (e.g., 30% inhibition and other criteria defined below) were then run in singleton concentration-response format with maximum concentration of 20 uM for CYPs and 50 uM for all others. Each assay was run with positive and negative controls, and concurrent controls on every plate. The follow-up (secondary) screen tested active chemical-pairs in concentration series, as well as a few additional assays not tested in the primary screen, some selected negative inactives, and several cases re-run in the concentration series for confirmatory purposes.

[5] = molecular target: human Matrix Metalloproteinase-7 (MMP7), MMP7 (gene 4316) (UniProt P09237); assay: NVS_ENZ_hMMP7: NovaScreen (NVS) Enzymatic Assay for human Matrix Metalloproteinase-7 (MMP7) (AID 2283183)
Summary of the method: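 Compounds first tested at 25 uM in duplicate, then at up to 50 uM in concentration series if active. Protease activity measured by fluorescence intensity 1 h after dosing, with fitting relative to DMSO.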

[6] = molecular target: human Matrix Metalloproteinase-3 (MMP3), MMP3 (gene 4314) (UniProt P08254); assay: NVS_ENZ_hMMP3: NovaScreen (NVS) Enzymatic Assay for human Matrix Metalloproteinase-3 (MMP3) (AID 2283185)
Summary of the method: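 Fluorescent substrate turnover by recombinant MMP3 read after 1 h, signal loss scored against DMSO. Compounds first run in duplicate at 25 uM single dose, then actives confirmed by concentration series.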

[7] = molecular target: human c-Jun N-terminal Kinases (JNK2), MAPK9 (gene 5601) (UniProt P45984); assay: NVS_ENZ_hJNK2: NovaScreen (NVS) Enzymatic Assay for human c-Jun N-terminal Kinases (JNK2) (AID 2283171)
Summary of the method: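 Chemicals first tested in duplicate at 25 uM, then in singleton concentration series up to 50 uM, against extracted JNK2 enzyme. Activity loss read by fluorescence with mobility-shift separation 1 h post-dose; DMSO baseline.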

[8] = molecular target: human Mitogen- and Stress-activated Protein Kinase-1 (Msk1), RPS6KA5 (gene 9252) (UniProt O75582); assay: NVS_ENZ_hMsk1: NovaScreen (NVS) Enzymatic Assay for human Mitogen- and Stress-activated Protein Kinase-1 (Msk1) (AID 2283187)
Summary of the method: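 Chemicals first run in duplicate at 25 uM, with actives followed up in singleton concentration series to 50 uM maximum. Enzyme activity came from substrate/product mobility-shift separation with fluorescence detection after 1 h incubation of the recombinant protein.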

[9] = molecular target: human Matrix Metalloproteinase-2 (MMP2), MMP2 (gene 4313) (UniProt P08253); assay: NVS_ENZ_hMMP2: NovaScreen (NVS) Enzymatic Assay for human Matrix Metalloproteinase-2 (MMP2) (AID 2283184)
Summary of the method: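 Compounds first screened in duplicate at a single 25 uM, with actives followed up in concentration series. Recombinant human MMP2 cleaves a fluorogenic substrate; fluorescence taken at 1 h, inhibition fitted relative to DMSO.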

Mitogen-activated protein kinase 3 (Homo sapiens), sequence (P27361 whole entry, looked up): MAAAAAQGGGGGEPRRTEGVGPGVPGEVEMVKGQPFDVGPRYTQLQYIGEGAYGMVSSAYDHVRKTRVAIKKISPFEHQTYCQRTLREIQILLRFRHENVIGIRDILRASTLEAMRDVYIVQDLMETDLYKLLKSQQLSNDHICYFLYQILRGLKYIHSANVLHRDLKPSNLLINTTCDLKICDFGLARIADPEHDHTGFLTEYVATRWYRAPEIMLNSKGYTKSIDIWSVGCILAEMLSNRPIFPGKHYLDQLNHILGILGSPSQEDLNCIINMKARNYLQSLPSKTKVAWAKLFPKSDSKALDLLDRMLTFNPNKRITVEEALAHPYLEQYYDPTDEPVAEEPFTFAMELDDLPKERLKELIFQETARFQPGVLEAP
human Matrix Metalloproteinase-7 (MMP7), MMP7 (gene 4316), sequence (P09237 whole entry, looked up): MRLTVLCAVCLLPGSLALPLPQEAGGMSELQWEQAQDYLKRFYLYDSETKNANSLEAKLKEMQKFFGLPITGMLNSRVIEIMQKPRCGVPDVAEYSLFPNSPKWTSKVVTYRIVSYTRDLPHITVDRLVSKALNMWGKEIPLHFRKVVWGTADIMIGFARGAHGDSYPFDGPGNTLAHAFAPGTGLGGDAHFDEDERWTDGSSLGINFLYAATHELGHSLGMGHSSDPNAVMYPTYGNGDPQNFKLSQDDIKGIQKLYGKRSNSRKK
human c-Jun N-terminal Kinases (JNK2), MAPK9 (gene 5601), sequence (P45984 whole entry, looked up): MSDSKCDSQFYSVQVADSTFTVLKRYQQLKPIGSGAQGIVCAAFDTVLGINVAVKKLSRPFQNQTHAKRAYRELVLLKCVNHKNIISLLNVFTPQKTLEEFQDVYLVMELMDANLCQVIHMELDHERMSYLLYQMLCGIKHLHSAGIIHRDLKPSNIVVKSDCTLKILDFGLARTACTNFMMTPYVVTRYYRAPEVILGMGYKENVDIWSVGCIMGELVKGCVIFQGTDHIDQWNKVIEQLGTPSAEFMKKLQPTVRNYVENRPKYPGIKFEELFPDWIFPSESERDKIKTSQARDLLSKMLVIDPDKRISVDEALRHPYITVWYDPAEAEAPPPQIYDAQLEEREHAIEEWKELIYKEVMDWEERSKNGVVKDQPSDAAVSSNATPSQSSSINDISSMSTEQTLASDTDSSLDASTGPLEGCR
human MAP Kinase-Activated Protein Kinase 2 (MAPKAPK2), MAPKAPK2 (gene 9261), sequence (P49137 whole entry, looked up): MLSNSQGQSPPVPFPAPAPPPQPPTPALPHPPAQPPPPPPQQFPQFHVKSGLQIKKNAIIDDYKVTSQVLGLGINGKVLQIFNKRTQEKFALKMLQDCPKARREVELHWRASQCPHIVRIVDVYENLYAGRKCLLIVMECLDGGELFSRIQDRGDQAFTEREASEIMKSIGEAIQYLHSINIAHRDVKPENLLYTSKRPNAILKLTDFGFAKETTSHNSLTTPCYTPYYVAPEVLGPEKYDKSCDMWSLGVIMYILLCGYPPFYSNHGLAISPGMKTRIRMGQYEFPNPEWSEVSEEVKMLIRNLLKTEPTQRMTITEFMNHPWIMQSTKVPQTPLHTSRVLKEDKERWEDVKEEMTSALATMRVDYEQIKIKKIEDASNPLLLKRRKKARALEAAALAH
human Matrix Metalloproteinase-3 (MMP3), MMP3 (gene 4314), sequence (P08254 whole entry, looked up): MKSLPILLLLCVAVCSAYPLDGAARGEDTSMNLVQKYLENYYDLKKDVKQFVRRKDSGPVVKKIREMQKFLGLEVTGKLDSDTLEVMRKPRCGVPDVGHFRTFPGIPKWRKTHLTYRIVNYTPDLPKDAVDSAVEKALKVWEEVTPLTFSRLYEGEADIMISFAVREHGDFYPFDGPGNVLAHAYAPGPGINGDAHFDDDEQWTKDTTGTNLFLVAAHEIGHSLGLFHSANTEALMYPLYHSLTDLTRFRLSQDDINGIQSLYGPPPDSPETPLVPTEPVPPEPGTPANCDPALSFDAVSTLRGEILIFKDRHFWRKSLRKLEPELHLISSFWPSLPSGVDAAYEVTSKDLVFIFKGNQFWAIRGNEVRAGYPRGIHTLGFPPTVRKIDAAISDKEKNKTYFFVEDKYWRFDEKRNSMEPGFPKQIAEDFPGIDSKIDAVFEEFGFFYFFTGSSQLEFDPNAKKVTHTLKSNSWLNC
human Matrix Metalloproteinase-9 (MMP9), MMP9 (gene 4318), sequence (P14780 whole entry, looked up): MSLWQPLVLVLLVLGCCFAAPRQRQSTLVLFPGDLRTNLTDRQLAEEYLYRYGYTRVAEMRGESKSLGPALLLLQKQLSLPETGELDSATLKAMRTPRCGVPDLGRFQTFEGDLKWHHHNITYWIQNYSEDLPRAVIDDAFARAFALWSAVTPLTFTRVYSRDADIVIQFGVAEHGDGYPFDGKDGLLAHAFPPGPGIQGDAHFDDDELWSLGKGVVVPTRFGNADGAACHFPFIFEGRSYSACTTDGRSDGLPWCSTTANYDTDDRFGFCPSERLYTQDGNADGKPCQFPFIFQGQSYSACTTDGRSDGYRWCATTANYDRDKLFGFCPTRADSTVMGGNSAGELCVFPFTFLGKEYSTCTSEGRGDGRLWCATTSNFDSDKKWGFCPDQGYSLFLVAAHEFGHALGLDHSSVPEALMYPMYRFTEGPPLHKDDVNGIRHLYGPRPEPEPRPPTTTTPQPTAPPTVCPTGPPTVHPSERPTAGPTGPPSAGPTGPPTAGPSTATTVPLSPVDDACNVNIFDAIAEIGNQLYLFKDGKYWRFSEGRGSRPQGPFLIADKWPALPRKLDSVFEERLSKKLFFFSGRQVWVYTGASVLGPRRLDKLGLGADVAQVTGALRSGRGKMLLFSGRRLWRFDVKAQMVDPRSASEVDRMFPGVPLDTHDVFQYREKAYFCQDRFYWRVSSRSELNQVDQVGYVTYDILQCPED
human Mitogen- and Stress-activated Protein Kinase-1 (Msk1), RPS6KA5 (gene 9252), sequence (O75582 whole entry, looked up): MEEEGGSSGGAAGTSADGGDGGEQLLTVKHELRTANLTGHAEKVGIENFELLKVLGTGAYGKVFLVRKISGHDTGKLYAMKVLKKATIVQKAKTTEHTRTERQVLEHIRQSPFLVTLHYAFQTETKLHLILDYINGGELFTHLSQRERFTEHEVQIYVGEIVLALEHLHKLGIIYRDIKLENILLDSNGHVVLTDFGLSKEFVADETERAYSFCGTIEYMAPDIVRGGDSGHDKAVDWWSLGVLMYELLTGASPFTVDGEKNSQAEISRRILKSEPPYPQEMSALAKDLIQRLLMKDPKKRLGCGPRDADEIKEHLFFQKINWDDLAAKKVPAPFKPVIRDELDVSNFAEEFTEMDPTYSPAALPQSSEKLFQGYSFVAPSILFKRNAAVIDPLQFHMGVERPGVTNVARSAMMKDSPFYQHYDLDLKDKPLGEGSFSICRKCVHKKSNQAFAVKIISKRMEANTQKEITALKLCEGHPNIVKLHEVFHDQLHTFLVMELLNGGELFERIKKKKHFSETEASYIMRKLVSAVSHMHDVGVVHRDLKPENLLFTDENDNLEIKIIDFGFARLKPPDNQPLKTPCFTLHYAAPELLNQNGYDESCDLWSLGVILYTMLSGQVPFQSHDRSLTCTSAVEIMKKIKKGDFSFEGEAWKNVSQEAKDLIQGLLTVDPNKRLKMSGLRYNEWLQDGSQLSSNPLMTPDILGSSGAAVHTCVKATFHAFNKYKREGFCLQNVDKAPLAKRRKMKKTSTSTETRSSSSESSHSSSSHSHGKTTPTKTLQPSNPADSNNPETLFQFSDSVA
human Matrix Metalloproteinase-2 (MMP2), MMP2 (gene 4313), sequence (P08253 whole entry, looked up): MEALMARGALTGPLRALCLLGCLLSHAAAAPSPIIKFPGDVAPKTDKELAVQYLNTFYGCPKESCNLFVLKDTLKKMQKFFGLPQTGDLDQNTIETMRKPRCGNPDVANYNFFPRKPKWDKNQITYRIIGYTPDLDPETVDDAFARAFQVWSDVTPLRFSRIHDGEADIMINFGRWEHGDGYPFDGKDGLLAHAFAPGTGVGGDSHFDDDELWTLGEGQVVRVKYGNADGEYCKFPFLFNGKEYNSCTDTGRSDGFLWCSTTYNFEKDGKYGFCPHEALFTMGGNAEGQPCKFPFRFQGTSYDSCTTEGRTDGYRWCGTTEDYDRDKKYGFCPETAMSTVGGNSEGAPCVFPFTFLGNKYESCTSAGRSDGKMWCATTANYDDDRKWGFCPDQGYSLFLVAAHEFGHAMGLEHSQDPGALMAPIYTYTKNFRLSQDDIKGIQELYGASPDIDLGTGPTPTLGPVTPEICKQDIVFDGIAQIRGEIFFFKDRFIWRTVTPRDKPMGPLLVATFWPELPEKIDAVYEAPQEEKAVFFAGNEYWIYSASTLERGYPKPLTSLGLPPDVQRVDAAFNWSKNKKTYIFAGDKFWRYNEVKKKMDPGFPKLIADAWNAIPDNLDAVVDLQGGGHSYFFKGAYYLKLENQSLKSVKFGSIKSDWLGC

In the case of `COc1nc(C)nc(NC(=O)NS(=O)(=O)c2ccccc2OCCCl)n1`, the AC50 [1] is reported as 36.2 µM (active) and the AC50 [2] is reported as 4.32 µM (active).

`O=C(Nc1ccc([N+](=O)[O-])cc1Cl)c1cc(Cl)ccc1O` was tested, and the outcome [3] was “inactive” and the outcome [1] was “inactive”.

For `C=CCOC(Cn1ccnc1)c1ccc(Cl)cc1Cl` (stereo not drawn), the outcome [4] was “inactive”, the AC50 [5] was 9.22 µM (active) and the AC50 [2] was 18.6 µM (active).

`C[C@]12C[C@H](O)[C@H]3[C@@H](CCC4=CC(=O)CC[C@@]43C)[C@@H]1CC[C@@H]2C(=O)CO` was tested, and the outcome [6] was “inactive”.

In the case of `C[C@]12CC[C@@H]3c4ccc(O)cc4C[C@@H](CCCCCCCCCS(=O)CCCC(F)(F)C(F)(F)F)[C@H]3[C@@H]1CC[C@@H]2O` (stereo partly drawn), the outcome [5] is reported as “inactive” and the outcome [6] is reported as “inactive”.

With `Oc1ccc(C(c2ccc(O)cc2)C(Cl)(Cl)Cl)cc1` the outcome [3] was “inactive”, the outcome [4] was “inactive” and the outcome [5] was “inactive”. For the same compound, the outcome [2] was “inactive”.

In the case of `CC(C)(c1ccc(O)cc1)c1ccc(O)cc1`, the outcome [7] is reported as “inactive”, the outcome [3] is reported as “inactive” and the outcome [4] is reported as “inactive”. The outcome [5] was “inactive” and the outcome [6] was “inactive”.

With `CC1(C)C(C=C(Cl)Cl)C1C(=O)OCc1cccc(Oc2ccccc2)c1` (stereo not drawn) the outcome [5] was “inactive”.

In the case of `CCOC(=O)C(C)Oc1ccc(Oc2nc3ccc(Cl)cc3o2)cc1` (stereo not drawn), the outcome [4] is reported as “inactive”.

`COC(=O)c1ccccc1S(=O)(=O)NC(=O)Nc1nc(OC(F)F)cc(OC(F)F)n1` was tested, and the outcome [3] was “inactive” and the outcome [1] was “inactive”.

`N[C@@H](Cc1cc(I)c(Oc2ccc(O)c(I)c2)c(I)c1)C(=O)O` was tested, and the outcome [1] was “inactive” and the AC50 [4] was 5.14 µM (active).

With `COCCO` the outcome [7] was “inactive”.

With `CCCCC(CC)CN1C(=O)C2C3C=CC(C3)C2C1=O` (stereo not drawn) the outcome [5] was “inactive” and the outcome [8] was “inactive”.

In the case of `CCCCCOC(=O)COc1cc(N2C(=O)C3=C(CCCC3)C2=O)c(F)cc1Cl`, the outcome [9] is reported as “inactive”.

With `CC(C)CCCCCCc1ccc(O)cc1` the outcome [7] was “inactive”, the outcome [3] was “inactive” and the outcome [1] was “inactive”. For the same compound, the outcome [8] was “inactive”.

Source: PubChem BioAssay (EPA / NIEHS)
